This is a sample that favours compounds with a hit; in the whole collection about 0.33% have one here.
IL2 activator: activators of IL-2; 0.065% of 360,000 active; AID 652025; IL-2 activation reporter assay, cell-based qHTS; stimulated with anti-CD3/CD4/CD28 beads; in transgenic mouse T cells; activation, % (series mostly up to about 46 µM); in the data active means activation above about 50%; inconclusive means mostly about 30% to 49%; further: 0% is about no effect
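Quantitative HTS in unstimulated transgenic mouse T cells, with memory T cells as non-tolerant control and PMA/ionomycin as tolerance-bypass control. Compound pretreatment lasted 60 minutes before 18 h bead stimulation; EGFP/DsRed fluorescence read.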
PKM2 act: increases activity of human pyruvate kinase M2; P14618; purified PKM2, Kinase-Glo ATP luminescence, activation; response scale: 0% is enzyme alone, no compound; Potency, µM (doses to about 57.5 µM), for inactives: at the highest dose activation, actives largely listed as activators; 0.34% of 260,000 active; further: potency means the concentration at half of the fitted maximal effect; on the % scale 0 is the no-effect control and ±100 the full control effect; nearly all actives have a fitted effect of over 55% in size
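Kinase-Glo luminescence reports ATP generated from ADP (0.1 mM) and PEP (0.5 mM) by purified hPK-M2 after 1 h at room temperature, pH 7.2 imidazole buffer; intermediate enzyme activity allows detecting inhibitors and activators.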
S-ASM inh: human S-ASM enzyme inhibition | Potency, µM (series often up to 57.5 µM), for inactives: at the highest dose activity change, negative = inhibition, usual class: inhibitors | 0.006% of 340,000 active | placental ASM, HMU-PC fluorogenic substrate, 60 min; further: potency means the concentration at half of the fitted maximal effect
Target sequence (P17405 47-631 limits assumed): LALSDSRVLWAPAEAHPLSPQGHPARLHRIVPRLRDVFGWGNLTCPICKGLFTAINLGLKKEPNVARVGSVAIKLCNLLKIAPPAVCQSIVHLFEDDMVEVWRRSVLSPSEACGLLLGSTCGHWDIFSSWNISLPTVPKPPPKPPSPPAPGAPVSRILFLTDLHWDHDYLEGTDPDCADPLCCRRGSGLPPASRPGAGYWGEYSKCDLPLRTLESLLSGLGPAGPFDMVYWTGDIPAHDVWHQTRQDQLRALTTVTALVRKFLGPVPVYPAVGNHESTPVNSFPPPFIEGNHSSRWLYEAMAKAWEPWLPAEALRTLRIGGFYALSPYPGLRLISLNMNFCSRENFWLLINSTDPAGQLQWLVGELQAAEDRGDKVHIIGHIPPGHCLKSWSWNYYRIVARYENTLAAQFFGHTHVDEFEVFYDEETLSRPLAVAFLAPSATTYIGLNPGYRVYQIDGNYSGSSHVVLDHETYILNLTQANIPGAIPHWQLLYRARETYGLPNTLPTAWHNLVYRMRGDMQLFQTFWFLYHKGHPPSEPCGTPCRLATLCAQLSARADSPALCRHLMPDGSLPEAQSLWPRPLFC
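Human placenta-derived ASM preincubated with compound 10 min at room temperature, then reacted with 9 uM (final) fluorogenic HMU-PC substrate for 60 min at 37 C. Stop solution raises pH to 10; fluorescence read at Ex 386/Em 447 nm.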
* marks the source's active call; other numbers are inactive results; i = inactive; ? = inconclusive; nt = not tested or not shown; [ ] = remark or other dose. Unless noted, the call rests on the fitted dose curve; in most records, active means well fitted curve in the direction sought with a large enough effect; inconclusive means small, poorly fitted or top-dose-only effect, or another doubt; inactive means no such curve, though single readings can be large; an effect the other way counts as inactive or inconclusive.

SMILES	IL2 activator	PKM2 act	S-ASM inh
CC1Cc2ccccc2N1c1ncnc2c1nnn2Cc1ccccc1Cl (centres undefined)	-0.1	-1.9%	3.0%
Cc1ccc2cc(CN(CC(C)C)S(=O)(=O)c3cccc4nonc34)c(=O)[nH]c2c1	65.1*	nt	-0.4%
COCCCNC(=S)N1CCN(S(=O)(=O)c2ccc(OC)cc2)CC1	0.9	0.891µM*	-3.9%
COc1ccc2nc(C)cc(NCc3ccc(F)cc3)c2c1	65.3*	5.1%	261.5%
COc1ccc2c(CC(=O)N3CCN(S(=O)(=O)c4ccc(F)cc4)CC3)coc2c1	-0.2	nt	-1.0%
CC(C)Sc1nc(O)c(Cc2ccccc2)c(=O)[nH]1	-1.7	10.5%	1.4%
Nc1nonc1C(=O)N/N=C/c1cccc([N+](=O)[O-])c1	2.1	-5.2%	1.0%
COC/C=C/C1=CC2=CC(=O)C(C)(OC(=O)c3cnc4ccccc4n3)C(=O)C2=CN1CCc1c[nH]c2ccccc12 (centres undefined)	nt	-2.9%[11.5 µM]	nt
O=C(Cc1ccc2c(c1)OCCO2)N1CCN(S(=O)(=O)c2cccs2)CC1	-3.8	10.9%	2.9%
S=C(c1ccc(-c2ccc(Br)cc2)o1)N1CCCCC1	0.2	5.7%	-2.1%
O=S(=O)(c1ccc(F)cc1)N1CCN=C1SCc1cccnc1	-3.9	14.0%	1.6%
CC(C)CCOc1ccc(C(=O)NCCC(=O)N2CCOCC2)cc1	-2.6	-0.4%	2.2%
O=S(=O)(c1ccc2ccccc2c1)N1CCN=C1SCc1cccnc1	3.8	17.8µM*	-0.2%
Cc1cc(NC(=O)CSc2nc3c(cc2C#N)CCC3)no1	2.9	2.51µM*	128.8%
Cc1ccc(C2(C)NC(=O)N(CC(=O)N3CCN(S(=O)(=O)c4cccc([N+](=O)[O-])c4)CC3)C2=O)cc1 (centres undefined)	2.4	nt	0.2%
COc1ccc(S(=O)(=O)NCc2ccccn2)cc1OC	-6.0	nt	7.1%
CC(C)CC(=O)N1CCN(S(=O)(=O)c2ccc(Cl)cc2)CC1	-1.5	9.2%	0.3%
COc1ccc(/C=N/NC(=O)Cn2c(Cc3ccc(OC)c(OC)c3)nc3ccccc32)cc1OC	3.0	0.4%	1.4%
Cc1cc(C)c2nc(SCC(=O)Nc3cc(C)on3)c(C#N)cc2c1	0.3	1.12µM*	41.0%
COc1ccccc1COC(=O)N/C=C/c1ccco1	-0.4	17.8µM*	-3.3%
COc1ccc2c(c1)c1nc3ccccc3nc1n2Cc1ccc(OC(C)C)c(OC)c1	-0.2	-1.1%	-26.4%
O=C(Cc1ccc2c(c1)OCCO2)N1CCN(S(=O)(=O)c2ccccc2C(F)(F)F)CC1	-4.5	?	5.5%
O=C(Nc1cccc(-c2ccc(F)cc2)c1)C1CCCN(Cc2cccnc2)C1 (centres undefined)	-1.2	1.8%	0.1%
CCOC(=O)N1CCN(C(=S)NC(C)(C)C)CC1	-0.9	10.5%	0.8%
O=C(O)CCCCCN1C(=O)/C(=C\c2ccc(-c3ccc(Cl)cc3)o2)SC1=S	-2.4	31.6µM*	-23.4%
SMILES	IL2 activator	PKM2 act	S-ASM inh
COc1ccc(OC)c(C=Nc2ccccc2-c2nc3ccccc3[nH]2)c1	0.2	9.7%	i
O=C(NC(=S)NC1CCC(O)CC1)c1ccco1 (centres undefined)	-0.8	nt	7.3%
NC(=O)c1c(NC(=O)CN2CCCC2)sc2c1CCCC2	-3.4	-8.5%	-0.4%
CCSc1ccccc1C(=O)Nc1cc(OC)c(OC)c(OC)c1	-1.9	28.2µM*	-0.6%
O=C(Nc1ccc(C(F)(F)F)cc1Cl)c1ccc(Cn2cc(Br)cn2)o1	0.1	28.2µM*	-6.9%
O=S(=O)(c1ccccc1)c1ccc(NCc2ccco2)cc1	1.2	31.6µM*	-1.0%
CC(=O)Nc1ccc(OCC(O)Cn2c(C)nc3ccccc32)cc1 (centres undefined)	-1.3	9.2%	-0.7%
Cc1cccn(Cc2c(Cl)cccc2Cl)c1=O	-0.2	nt	4.4%
CC(=O)c1ccc(OCCCCCCCOc2ccc(C(C)=O)cc2)cc1	-3.0	23.3%	-1.6%
COc1ccc(OC)c(S(=O)(=O)N2CCCCCC2)c1	0.3	4.7%	0.7%
CCOc1ccc(N(CC(=O)OC)S(=O)(=O)c2ccc3c(c2)n(C)c(=O)c(=O)n3C)cc1	0.5	1.4%	-0.5%
O=c1oc2ccccc2cc1-c1nc2c(s1)CCc1ccccc1-2	?	-3.2%	237.2%
NC(=O)c1ccc(SCC(=O)OCC(=O)N2CCCC2=O)c([N+](=O)[O-])c1	-0.9	nt	3.4%
O=C(NC1CCCC1)C(c1ccncc1)N(Cc1ccccc1)C(=O)c1ccc(-c2ccccc2)[nH]1 (centres undefined)	0.0	2.4%	-11.1%
Cc1ccc(-n2c(SCC(=O)N/N=C/c3ccccc3C(=O)O)nnc2-c2ccc(Cl)cc2)cc1	4.3	-1.2%	-2.0%
CN1C(=O)c2cccc3c(S(=O)(=O)Nc4ccccc4F)ccc1c23	1.6	11.2µM*	-4.9%
CCCCN(C)C1=CC2=CC(=C(C#N)C#N)CCC2CC1 (centres undefined)	-4.9	0.2%	-11.4%
COc1cccc(CNC(=O)C2CCN(S(=O)(=O)c3ccc(C)cc3)CC2)c1	-1.6	nt	-1.8%
CC(=O)Nc1ccc(OCC(O)Cn2c(C(C)C)nc3ccccc32)cc1 (centres undefined)	72.0*	0.7%	0.5%
CC(=O)Nc1ccc(S(=O)(=O)N2CCN=C2SCc2ccc(C)cc2)cc1	-0.2	-1.5%	-6.2%
COC(=O)c1ccc(CSc2nnc(CNC(=O)c3ccccc3F)o2)o1	4.2	1.6%	0.6%
Clc1ccc2nc(CSc3ncn[nH]3)cn2c1	-0.3	?	0.8%
COc1ccc(C2=NOC(C(=O)Nc3cc(C)on3)C2)cc1OC (centres undefined)	-0.1	3.55µM*	-0.1%
Cc1ccc(S(=O)(=O)N2CCN(C(=O)NCc3ccc(F)cc3)CC2)c(C)c1	-0.6	nt	-4.3%
Cn1c(CSc2nc3ccc(Br)cc3[nH]2)nc2ccccc21	-2.4	-3.9%	-2.2%
SMILES	IL2 activator	PKM2 act	S-ASM inh
COc1ccc(S(=O)(=O)N2CCN(C(=O)COc3ccccc3)CC2)cc1	-0.5	14.1µM*	0.0%
COC(=O)c1cc(C(=O)c2ccc(C(C)(C)C)cc2)c[nH]1	-4.0	1.2%	-1.6%
O=C(NCc1ccc(F)cc1)N1CCN(S(=O)(=O)c2ccccc2F)CC1	3.6	11.2µM*	2.4%
O=C1NC(c2ccccc2)C(C(=O)c2cccs2)C(O)(C(F)(F)F)N1 (centres undefined)	0.2	-0.2%	0.7%
COc1ccccc1CNc1ncnc2c1nnn2Cc1ccccc1	-0.8	20µM*	-0.4%
CCOC(=O)Cc1csc(NC(=O)CSc2nnc(Cc3csc(N)n3)n2C)n1	-0.4	-5.8%	-1.6%
Cc1cccc2cc3ccccc3nc12	-1.4	nt	117.7%
Cc1cc(/C=C2/C(=N)N3C(c4ccccc4)=CSC3=NC2=O)c(C)n1-c1ccc(Cl)cc1	1.8	nt	6.8%
CC(=O)Nc1ccc(S(=O)(=O)N2CCN=C2SCc2cccnc2)cc1	6.6	15.8µM*	2.5%
COc1ccccc1NC(=O)c1[nH]c(C)c(C(C)=O)c1C	-0.3	7.4%	2.9%
S=C(c1ccc(-c2ccc(Br)cc2)o1)N1CCOCC1	-4.6	12.6µM*	-13.9%
Cc1cc(C)cc(OC(C)C(=O)Nc2ccc3c(c2)n(C)c(=O)n3C)c1 (centres undefined)	0.1	-12.1%	-5.4%

Screening results as filed in PubChem BioAssay.
